Values without a mark were called inactive.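 Rule for the calls: active = AUC reduced over 20% with Padj below 0.05 in at least 2 of 3 replicates; inactive = otherwise.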
Columns and labels:
Assay in all cases: growth AUC relative to DMSO control (median of replicates) (fraction); higher = more growth (less inhibition), active = hit call of the paper
Conditions in all cases: 20 µM; 24 h
Coprococcus comes = system: Coprococcus comes
How it was run: (§1)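 For each compound at 20 µM (1% DMSO), gut bacterial monocultures seeded at OD600 0.05 grew anaerobically in mGAM at 37 °C in round-bottom 96-well plates. Hourly OD600 readings over 24 h gave growth curves whose minimum OD was set to 0. Area under these curves was normalised to the plate median of solvent-only wells, or to row and column medians on the industrial chemical plate. Values are medians of three biological replicates grown on separate days.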

Escherichia coli ED1a = system: Escherichia coli ED1a
How it was run: as §1

Escherichia coli IAI1 = system: Escherichia coli IAI1
How it was run: as §1

Eubacterium rectale = system: Eubacterium rectale
How it was run: as §1

[1] = system: Fusobacterium nucleatum subsp. animalis
How it was run: as §1

Lactobacillus gasseri = system: Lactobacillus gasseri
How it was run: as §1

Lactobacillus paracasei = system: Lactobacillus paracasei
How it was run: as §1

Odoribacter splanchnicus = system: Odoribacter splanchnicus
How it was run: as §1

[2] = system: Parabacteroides distasonis
How it was run: as §1

Parabacteroides merdae = system: Parabacteroides merdae
How it was run: as §1

Roseburia intestinalis = system: Roseburia intestinalis
How it was run: as §1

Streptococcus salivarius = system: Streptococcus salivarius
How it was run: as §1

SMILES | growth AUC (Coprococcus comes) | growth AUC (Escherichia coli ED1a) | growth AUC (Escherichia coli IAI1) | growth AUC (Eubacterium rectale) | growth AUC [1] | growth AUC (Lactobacillus gasseri) | growth AUC (Lactobacillus paracasei) | growth AUC (Odoribacter splanchnicus) | growth AUC [2] | growth AUC (Parabacteroides merdae) | growth AUC (Roseburia intestinalis) | growth AUC (Streptococcus salivarius)
COc1nc(C)nc(NC(=O)NS(=O)(=O)c2ccccc2Cl)n1 | 0.971 | 0.982 | 0.988 | 0.986 | 1.02 | 1.07 | 1.01 | 0.952 | 1.01 | 0.979 | 0.995 | 0.992
CC(COc1ccc(Oc2ccccc2)cc1)Oc1ccccn1 (stereo unspecified) | 0.962 | 0.999 | 0.968 | 1.04 | 0.97 | 0.989 | 0.939 | 1.03 | 0.979 | 0.929 | 0.94 | 1.01
CCS(=O)Cc1ccccc1OC(=O)NC (stereo unspecified) | 1.01 | 0.977 | 0.971 | 1.11 | 1.05 | 0.854 | 1.01 | 0.975 | 0.8 | 0.997 | 1.02 | 0.987
O=C1C2(Cl)C3(Cl)C4(Cl)C(Cl)(Cl)C5(Cl)C3(Cl)C1(Cl)C5(Cl)C24Cl (stereo unspecified) | 0.0378 (active) | 0.98 | 0.969 | 0.696 | 0.757 | 0.135 (active) | 0.061 (active) | 0.0248 (active) | 0.0157 (active) | 0.0229 (active) | 0.0478 (active) | 0.0301 (active)
CCS(=O)c1c(C#N)nn(-c2c(Cl)cc(C(F)(F)F)cc2Cl)c1N (stereo unspecified) | 0.99 | 0.988 | 0.995 | 1.02 | 1.04 | 0.909 | 1.02 | 0.971 | 0.949 | 0.965 | 1.01 | 1.06
O=C(O)c1c(Cl)ccc2cc(Cl)cnc12 | 1 | 1 | 0.969 | 0.942 | 1.02 | 1.07 | 0.934 | 0.988 | 0.986 | 0.987 | 0.978 | 1.05
CS(=O)(=O)NC(=O)c1cc(Oc2ccc(C(F)(F)F)cc2Cl)ccc1[N+](=O)[O-] | 0.926 | 0.971 | 0.962 | 1.09 | 0.906 | 0.958 | 1.01 | 1.09 | 0.984 | 0.978 | 0.966 | 0.917
CC1(C)C(/C=C(\Cl)c2ccc(Cl)cc2)C1C(=O)OC(C#N)c1ccc(F)c(Oc2ccccc2)c1 (stereo unspecified) | 0.968 | 0.986 | 1.01 | 0.864 | 1.02 | 1.04 | 0.913 | 1.03 | 1 | 1 | 1.07 | 1.03
Clc1cccc(Cl)c1Cl | 1.01 | 0.985 | 0.997 | 0.982 | 1 | 1.02 | 1.03 | 1 | 1 | 1.01 | 0.972 | 1.06
COc1ccc(/C(=C/C(=O)N2CCOCC2)c2ccc(Cl)cc2)cc1OC | 0.985 | 1.01 | 1.02 | 1.12 | 1.06 | 0.961 | 1.06 | 0.823 | 0.993 | 0.993 | 1.06 | 0.987
COP(=O)(OC)O/C(C)=C/C(=O)N(C)C | 1 | 1 | 0.997 | 1.01 | 0.937 | 1.08 | 1.06 | 0.972 | 0.905 | 0.994 | 0.988 | 0.984
C=C(C)[C@H]1Cc2c(ccc3c2O[C@@H]2COc4cc(OC)c(OC)cc4[C@@H]2C3=O)O1 | 0.986 | 1 | 1.01 | 0.973 | 1.06 | 0.878 | 0.954 | 0.917 | 0.935 | 0.94 | 0.935 | 1.02
CCC(C)[C@H]1O[C@]2(C=C[C@@H]1C)C[C@@H]1C[C@@H](C/C=C(\C)[C@@H](O[C@H]3C[C@H](OC)[C@@H](O[C@H]4C[C@H](OC)[C@@H](O)[C@H](C)O4)[C@H](C)O3)[C@@H](C)/C=C/C=C3\CO[C@@H]4[C@H](O)C(C)=C[C@@H](C(=O)O1)[C@]34O)O2.CO[C@H]1C[C@H](O[C@H]2[C@H](C)O[C@@H](O[C@@H]3/C(C)=C/C[C@@H]4C[C@@H](C[C@]5(C=C[C@H](C)[C@@H](C(C)C)O5)O4)OC(=O)[C@@H]4C=C(C)[C@@H](O)[C@H]5OC/C(=C\C=C\[C@@H]3C)[C@]54O)C[C@@H]2OC)O[C@@H](C)[C@@H]1O (stereo partly specified) | 0.99 | 1.02 | 1.01 | 1.01 | 1.15 | 0.808 | 0.899 | 1.07 | 0.536 (active) | 1.05 | 0.571 (active) | 0.961
O=P(OCCCl)(OCCCl)OCCCl | 0.916 | 0.98 | 0.963 | 0.89 | 0.88 | 0.98 | 1.09 | 0.868 | 0.989 | 0.921 | 0.928 | 1.03
Cc1ccn2nc(S(=O)(=O)Nc3c(F)cccc3F)nc2n1 | 0.981 | 0.969 | 0.965 | 1.1 | 1.1 | 0.999 | 1.02 | 1.09 | 1.02 | 1 | 0.997 | 0.965
CCNc1nc(Cl)nc(NC(C)C)n1 | 1.01 | 1.02 | 0.992 | 1.06 | 1.03 | 0.976 | 1.08 | 1.07 | 1.05 | 0.999 | 1.09 | 0.966
ClC1=C(Cl)[C@]2(Cl)[C@@H]3[C@H]4C[C@H]([C@@H]5O[C@H]45)[C@@H]3[C@@]1(Cl)C2(Cl)Cl | 0.943 | 0.994 | 0.966 | 1.02 | 1.05 | 0.936 | 0.963 | 0.998 | 0.897 | 0.946 | 0.909 | 0.963
CCS(=O)(=O)Cc1ccccc1OC(=O)NC | 0.996 | 1 | 1 | 1.07 | 1.03 | 0.958 | 1.02 | 1 | 0.98 | 0.983 | 0.964 | 0.927
CCOc1ccccc1OS(=O)(=O)NC(=O)Nc1nc(OC)cc(OC)n1 | 1.01 | 1.01 | 1.01 | 0.938 | 1 | 1.11 | 0.736 | 1.15 | 1.02 | 1.02 | 0.92 | 0.966
CC1COC(Cn2cncn2)(c2ccc(Oc3ccc(Cl)cc3)cc2Cl)O1 (stereo unspecified) | 0.72 (active) | 0.979 | 1 | 0.723 (active) | 0.983 | 0.952 | 0.986 | 0.904 | 0.801 | 0.871 | 0.823 | 0.962
O=S1(=O)OCC2C(CO1)C1(Cl)C(Cl)=C(Cl)C2(Cl)C1(Cl)Cl (stereo unspecified) | 1.01 | 0.991 | 1 | 1.01 | 0.935 | 0.919 | 1.02 | 1.02 | 1.09 | 0.955 | 0.915 | 0.991
Cc1occc1C(=O)Nc1ccccc1 | 0.977 | 0.966 | 0.953 | 1.16 | 0.933 | 0.973 | 0.925 | 0.985 | 0.971 | 0.998 | 0.996 | 0.995
COCC(=O)N(c1c(C)cccc1C)[C@@H](C)C(=O)OC | 1.04 | 1.01 | 1 | 1.09 | 1.1 | 0.893 | 1.01 | 0.996 | 0.796 | 0.996 | 0.997 | 0.999

— the supplement of paper PMC12669032
